# From PubChem
# This is a sample that favours compounds with a hit; in the whole collection about 21% have one here.
# Pf growth 96h: inhibits malaria parasite growth, 96 h; hit rate 6.9% among 320,000; P. falciparum luciferase reporter growth, 96 h; Potency, µM (doses to about 28.7 µM), usual class: inhibitors
#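 Delayed-death screen, second-generation endpoint: infected erythrocytes, 2% hematocrit, 0.05% parasitemia final; 96 hours at 37 C, 5% CO2; luciferase detection reagent; luminescence decrease equals reduced growth.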
# Pf growth 48h: P. falciparum growth inhibition at 48 hours (one generation). P. falciparum luciferase growth in erythrocytes, 48 h. Potency, µM (series often up to 28.7 µM), usual class: inhibitors. hit rate 5.9% among 310,000. AID 504832
#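 Luciferase-expressing P. falciparum in infected erythrocytes (2% hematocrit, 0.1% parasitemia final) in RPMI 1640/0.5% Albumax were exposed to compound for 48 hours at 37 C, 5% CO2; growth read as luminescence.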
# SARS PLP yeast: blocks SARS-CoV papain-like protease in a yeast assay. S. cerevisiae expressing SARS-CoV PLpro, growth rescue. Potency, µM (top dose mostly 32.9 µM), hits mostly activators. hit rate 0.19% among 330,000; calls by dose curve; further: nearly all actives have a fitted effect of over 55% in size
# NS1 function inh: inhibitors of influenza NS1 protein function. hit rate 0.4% among 270,000. Potency, µM (highest dose often 46.1 µM). AID 2326; calls by dose curve; further: actives are rising curves; nearly all actives have a fitted effect of over 50% in size
#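 A cell-based growth assay was used: compounds that relieve NS1-induced slow growth of budding yeast raise OD600. Assay medium was yeast nitrogen base with ammonium sulphate and -URA supplement, pH 6.0, with 2% galactose.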
# CHX counter: affects cycloheximide protein synthesis inhibition readout, counter-screen; cell reporter, cycloheximide protein synthesis inhibition counterscreen; hit rate 12% among 300,000; max response, %; in the data active means max response mostly above about 13%, no sharp cut-off; inactive means mostly below about 14%; further: read at 38.3 µM for the half of the compounds with a filed dose
# Shiga inhibitor: blocks Shiga toxin action in Vero cells; Vero cells, Shiga toxin protein synthesis inhibition reporter; inhibition, % at 38.7 µM; hit rate 9.2% among 290,000; in the data active means inhibition mostly above about 28%, no sharp cut-off; inactive means mostly below about 43%
# Numbers stand for hits; 0 = inactive; ? = inconclusive; - = no result given. Unless noted, the call rests on the fitted dose curve; in most records, active means well fitted inhibition curve with a large enough effect; inconclusive means small, poorly fitted or top-dose-only effect, or another doubt; inactive means no such curve, though single readings can be large or run the other way.
SMILES,Pf growth 96h,Pf growth 48h,SARS PLP yeast,NS1 function inh,CHX counter,Shiga inhibitor
COc1ccccc1OCCCCOc1ccccc1F,0,0,0,0,34.0,0
COCC(=O)N(Cc1cc2cc(C)ccc2[nH]c1=O)c1ccc(C)c(C)c1,10.4µM,0,0,0,0,-
O=C(COc1ccccc1)NCC1CCCO1 (stereo not given),0,0,0,0,0,0
CN(Cc1ccccc1)C(=O)COc1ccc(Br)cc1Cl,0,0,0,0,20,0
CC(O)c1nc2ccccc2n1CCCOc1ccccc1 (stereo not given),0,0,0,0,0,0
COc1ccc(CNc2nccs2)cc1OC,12µM,0,0,0,0,0
CCCC(NC(=O)Cc1c(C)c2c(cc(C)c3c(C)coc32)oc1=O)C(=O)O (stereo not given),0,0,0,0,0,0
CC(=O)c1ccc(NC(=S)NNC(=O)c2ccncc2)cc1,0,0,0,0,16,0
Cc1c2cnccc2c(C)c2c1c1ccccc1n2CCOC(=O)c1ccccc1,-,-,-,0,-,-
CSc1nnc(NC(=O)c2nc(S(=O)(=O)Cc3ccccc3F)ncc2Cl)s1,?,0,0,0,50.9,35.7
Cc1cccc(Nc2nc(N)nc(CSC(=S)N3CCOCC3)n2)c1,0,0,0,0,0,0
Cc1c(O)cc2c(c1O)C(=O)CC(c1ccccc1)O2 (stereo not given),0,0,0,0,0,0
O=[N+]([O-])c1ccc(COc2ccccc2/C=N/O)cc1,0,0,0,0,45,90
Cc1ccc2nc(SCC(=O)c3cc(C)n(C)c3C)[nH]c2c1,0,-,0,0,0,0
Cc1nn(-c2ccccc2)c(Cl)c1/C=C/C(=O)c1ccccc1,?,-,0,0,19.1,0
CC(=O)OC1N=C(c2ccccc2)c2ccccc2NC1=O (stereo not given),15µM,0,0,0,0,0
CCNC(=O)N1CCC(n2nccc2NC(=O)CCCc2ccccc2)CC1,13.1µM,0,0,0,0,0
Cc1ccc(C(=O)NC2CCC(C)CC2)s1 (stereo not given),0,0,0,-,-,-
Cc1ccccc1N=Cc1c(O)n(-c2nccs2)c(=O)c2ccccc12,0,0,0,0,0,0
c1ccc2c(N3CCOCC3)nc(N3CCOCC3)nc2c1,4.1µM,?,0,0,0,0
COc1ccc(C(=O)NCc2cccnc2)cc1S(=O)(=O)N1CCCc2ccccc21,?,?,0,0,19,0
COC(=O)C1C(O)C(C)C(O)C(C)(O)/C=C\C=C(/C)C(=O)Nc2c(C)c(OC(C)=O)c3c(c2O)C(=O)C(C)=C2OCOC(=C23)/C(C)=C/C(C)(O)C(O)C(C)C1O (stereo not given),?,2.9µM,0,0,0,0
CCN(CC)CCCN(c1ccccc1)C1Cc2ccccc2C1,?,1.9µM,-,-,-,-
COC(=O)Cn1c(C(O)c2ccccc2)nc2ccccc21 (stereo not given),0,0,0,0,0,0
O/N=C/c1ccc2cccc(O)c2n1,?,0,0,0,7.8,44
SMILES,Pf growth 96h,Pf growth 48h,SARS PLP yeast,NS1 function inh,CHX counter,Shiga inhibitor
COc1ccc(-c2cc(C3C4C=CCC(C)C4C(=O)N3Cc3ccccc3)ccc2F)cc1OC (stereo not given),-,-,-,-,51.4,62.6
COc1ccc(C(=O)Nc2ccc(N3CCN(C)CC3)cc2)cc1,0.0928µM,0,0,0,47.9,-
CCN(CC)C(=O)Cn1cc(C(=O)C(=O)NCc2ccco2)c2ccccc21,0,?,0,-,0,0
CCN(C(=O)CSc1nnc(-c2ccc(Cl)cc2)n1C)C1CCS(=O)(=O)C1 (stereo not given),0,0,0,-,0,0
CCC(=O)Nc1ccc(NC(=O)c2ccco2)cc1,0,0,0,0,25.3,56.6
COC(=O)c1c(C(=O)OC)c(-c2ccc(C(C)(C)C)cc2)n2c1CS(=O)C2 (stereo not given),?,10µM,0,-,0,0
CSCC[C@H](NC(=O)N1CCn2c1nc1ccccc12)C(=O)NCC1CCCO1 (stereo not given in full),0,0,0,0,0,0
CC(=O)c1ccccc1NC(=O)C1CCCN(C(=O)c2ccc(Cl)cc2)C1 (stereo not given),0,0,0,-,-,-
COc1cccc(-n2c([S-])c(C(=O)Nc3ccc(S(=O)(=O)N4CCOCC4)cc3)[n+]3cc(C(N)=O)ccc23)c1,?,?,0,0,0,0
CSc1nc(Sc2ccc(Cl)cc2)c2ccccc2n1,4.7µM,2.6µM,0,0,0,0
CCOc1cc(C(=S)N2CCOCC2)cc(Br)c1OS(=O)(=O)c1ccccc1,?,0,0,0,0,0
O=C1c2ccccc2CC1(Cc1ccccc1)Cc1ccccc1,?,13µM,0,0,0,0
COc1ccc(CCC(=O)Nc2cccc(Cl)c2)cc1,0,0,0,0,0,0
Cn1c(=O)[nH]c(=O)c2c1nc(Br)n2C/C=N/NC(=O)c1ccccc1,0,0,0,0,39.0,55.4
CN1CCCCC1CCN1c2ccccc2Sc2ccc(S(C)=O)cc21 (stereo not given),1.5µM,?,0,-,0,0
Cc1c(NS(=O)(=O)c2cccc3nsnc23)c(=O)n(-c2ccccc2)n1C,0,0,0,0,0,0
O=C(C1COc2ccccc2O1)N1CCCCC1 (stereo not given),0,0,0,-,-,-
Nc1ccccc1SCc1c(Cl)cccc1Cl,0,0,0,0,0,0
COc1ccc(C(=O)COC(=O)CCc2nc3ccccc3[nH]c2=O)cc1Br,0,0,0,-,0,0
O=C(NCCCl)Nc1ccccc1OCCOc1ccccc1NC(=O)NCCCl,2.1µM,2.1µM,0,0,0,0
COc1ccc(C(C(=O)NC2CCCC2)N(C(=O)c2snc(-c3ccc(F)cc3)c2N)c2ccc(OC)cc2)cc1 (stereo not given),5.2µM,?,0,0,0,0
Cc1ccc(C(=O)Nc2ccc(NC(=O)c3cccs3)cc2)cc1[N+](=O)[O-],0,0,0,0,0,0
Cc1nc(SCC(=O)c2ccc(F)c(F)c2)[nH]c(=O)c1Oc1ccc(F)cc1,?,0,0,0,0,0
CC(=O)Nc1c(C)nn(-c2ccc([N+](=O)[O-])cc2)c1C,?,0,0,0,0,0
CCCc1nc2c(=O)n(C)c(=O)[nH]c2n1CCC,10.4µM,-,0,0,0,0
SMILES,Pf growth 96h,Pf growth 48h,SARS PLP yeast,NS1 function inh,CHX counter,Shiga inhibitor
CC1CCN(C(=O)c2ccc(N3CCOCC3)c([N+](=O)[O-])c2)CC1,-,-,0,-,-,-
CCOc1ccc(N/C=C/C(=O)c2ccccc2)c([N+](=O)[O-])c1,?,0,0,0,59,46
C=CCn1c(C)cc(C(=O)CSc2nnc(Cc3ccccc3)o2)c1C,?,0,?,0,30.9,0
O=c1cc(CN2CCN(c3ccccc3)CC2)c2cc(O)c(-c3ccccc3)cc2o1,3.3µM,2.6µM,0,0,0,0
CCN(Cc1cc2cc(OC)ccc2[nH]c1=O)C(=O)Cc1ccc(OC)cc1,0,?,0,0,0,0
Cc1nc2ccccc2cc1C(=O)N/N=C/c1ccco1,0,0,0,0,0,0
CCCN1C(=O)c2ccccc2NC1c1ccc(Cl)cc1 (stereo not given),0,13µM,0,0,0,0
